# Reference: PubChem BioAssay (NCATS)
# Records with an inconclusive call do not appear. A call without a number means that no potency is given here. Values without a mark were called inactive. The source made the active and inactive calls. Calls come from the whole dose curve; as a rule, active = well fitted inhibition curve with a large enough effect; inconclusive = small, poorly fitted or top-dose-only effect; inactive = flat fitted curve, though single readings scatter.
# Legend:
# FAB9 = assay: qHTS profiling for inhibitors of Plasmodium falciparum proliferation (AID 504749); conditions: P. falciparum in erythrocytes, SYBR Green DNA, 72 h; series mostly up to 28.7 µM
# Outline: (§1)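 Fluorescence of SYBR Green-bound parasite DNA, read at 485/535 nm, served as the growth measure. Infected erythrocytes were cultured with compound 72 h; artemisinin (0.29 uM) and DMSO wells defined the normalization range.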
# GB4 = assay: as above; conditions: P. falciparum in erythrocytes, SYBR Green DNA, 72 h; series mostly up to 28.7 µM
# Outline: as §1
# HB3 = assay: as above; conditions: P. falciparum in erythrocytes, SYBR Green DNA, 72 h; series mostly up to 28.7 µM
# Outline: as §1
# ICS = assay: as above; conditions: P. falciparum in erythrocytes, SYBR Green DNA, 72 h; series mostly up to 28.7 µM
# Outline: as §1
# JCK = assay: as above; conditions: P. falciparum in erythrocytes, SYBR Green DNA, 72 h; series mostly up to 28.7 µM
# Outline: as §1
# N140 = assay: as above; conditions: P. falciparum in erythrocytes, SYBR Green DNA, 72 h; series mostly up to 28.7 µM
# Outline: as §1
# P94_40 = assay: as above; conditions: P. falciparum in erythrocytes, SYBR Green DNA, 72 h; series mostly up to 28.7 µM
# Outline: as §1
# PAD = assay: as above; conditions: P. falciparum in erythrocytes, SYBR Green DNA, 72 h; series mostly up to 28.7 µM
# Outline: as §1
# PC15 = assay: as above; conditions: P. falciparum in erythrocytes, SYBR Green DNA, 72 h; series mostly up to 28.7 µM
# Outline: as §1
# PC26 = assay: as above; conditions: P. falciparum in erythrocytes, SYBR Green DNA, 72 h; series mostly up to 28.7 µM
# Outline: as §1
# PC49 = assay: as above; conditions: P. falciparum in erythrocytes, SYBR Green DNA, 72 h; series mostly up to 28.7 µM
# Outline: as §1
# SC27B = assay: as above; conditions: P. falciparum in erythrocytes, SYBR Green DNA, 72 h; series mostly up to 28.7 µM
# Outline: as §1
# TAB109 = assay: as above; conditions: P. falciparum in erythrocytes, SYBR Green DNA, 72 h; series mostly up to 28.7 µM
# Outline: as §1
# TAB113 = assay: as above; conditions: P. falciparum in erythrocytes, SYBR Green DNA, 72 h; series mostly up to 28.7 µM
# Outline: as §1
# TAB165 = assay: as above; conditions: P. falciparum in erythrocytes, SYBR Green DNA, 72 h; series mostly up to 28.7 µM
# Outline: as §1
# W2 = assay: as above; conditions: P. falciparum in erythrocytes, SYBR Green DNA, 72 h; series mostly up to 28.7 µM
# Outline: as §1
# CRL-7250 = normal cell line; assay: Cytotoxic Profiling of Annotated Libraries Using Quantitative High-Throughput Screening (AID 1296008); conditions: Five cell lines viability, CellTiter-Glo ATP luminescence, 48-72 h; max response: hits give low values
# Outline: (§2)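 Compounds were pin-transferred onto cells and incubated 48 or 72 hr at 37 degree Celsius, 95% humidity. CellTiter-Glo was added, plates sat 10 min at room temperature, then ATP-coupled luminescence was imaged as the viability read-out.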
# HEK293 = assay: as above; conditions: Five cell lines viability, CellTiter-Glo ATP luminescence, 48-72 h; max response: hits give low values
# Outline: as §2
# HaCat = assay: as above; conditions: Five cell lines viability, CellTiter-Glo ATP luminescence, 48-72 h; max response: hits give low values
# Outline: as §2
# P93_24 = assay: qHTS profiling for inhibitors of Plasmodium falciparum proliferation (AID 504749); conditions: P. falciparum in erythrocytes, SYBR Green DNA, 72 h; series mostly up to 28.7 µM
# Outline: as §1
# Note: nearly all actives have a fitted effect of over 60% in size.
# Potency is the fitted concentration of half-maximal effect.
compound,measurement,setting,value
Nc1ncnc2c1ncn2[C@@H]1O[C@H](CO)[C@@H](O)[C@H]1O,Potency,FAB9,inactive
same,Potency,GB4,inactive
same,Potency,HB3,inactive
same,Potency,ICS,inactive
same,Potency,JCK,inactive
same,Potency,N140,inactive
same,Potency,P94_40,inactive
same,Potency,PAD,inactive
same,Potency,PC15,inactive
same,Potency,PC26,inactive
same,Potency,PC49,inactive
same,Potency,SC27B,inactive
same,Potency,TAB109,inactive
same,Potency,TAB113,inactive
same,Potency,TAB165,inactive
same,Potency,W2,inactive
same,outcome,CRL-7250,inactive
same,max response,HEK293,1.55%
same,outcome,HaCat,inactive
N[C@@H](CSCCCO)C(=O)O,Potency,FAB9,inactive
same,Potency,GB4,inactive
same,Potency,HB3,inactive
same,Potency,ICS,inactive
same,Potency,JCK,inactive
same,Potency,N140,inactive
same,Potency,P93_24,inactive
same,Potency,P94_40,inactive
same,Potency,PAD,inactive
same,Potency,PC15,inactive
same,Potency,PC26,inactive
same,Potency,PC49,inactive
same,Potency,SC27B,inactive
same,Potency,TAB109,inactive
same,Potency,TAB113,inactive
same,Potency,TAB165,inactive
same,Potency,W2,inactive
same,max response,CRL-7250,-1.84%
same,outcome,HEK293,inactive
same,max response,HaCat,2.87%
Cc1cc(CC(=O)O)n(C)c1C(=O)c1ccc(Cl)cc1,Potency,FAB9,inactive
same,Potency,GB4,inactive
same,Potency,HB3,inactive
same,Potency,ICS,inactive
same,Potency,JCK,inactive
same,Potency,N140,inactive
same,Potency,P93_24,inactive
same,Potency,P94_40,inactive
same,Potency,PAD,inactive
same,Potency,PC15,inactive
same,Potency,PC26,inactive
same,Potency,PC49,inactive
same,Potency,SC27B,inactive
same,Potency,TAB109,inactive
same,Potency,TAB113,inactive
same,Potency,TAB165,inactive
same,Potency,W2,inactive
same,outcome,CRL-7250,inactive
same,outcome,HEK293,inactive
same,max response,HaCat,-1.31%
C[C@H]1O[C@@H](n2cc(F)c(=O)[nH]c2=O)[C@H](O)[C@@H]1O,Potency,FAB9,inactive
same,Potency,GB4,inactive
same,Potency,HB3,inactive
same,Potency,JCK,inactive
same,Potency,N140,inactive
same,Potency,P93_24,inactive
same,Potency,P94_40,inactive
same,Potency,PAD,inactive
same,Potency,PC15,inactive
same,Potency,PC26,inactive
same,Potency,PC49,inactive
same,Potency,SC27B,inactive
same,Potency,TAB109,inactive
same,Potency,TAB113,inactive
same,Potency,TAB165,inactive
same,Potency,W2,inactive
same,max response,CRL-7250,-5.52%
same,outcome,HEK293,inactive
same,Potency,HaCat,10.6 µM (active)
Nc1ccc(S(=O)(=O)NC(=O)c2ccccc2)cc1,Potency,FAB9,inactive
same,Potency,GB4,inactive
same,Potency,HB3,inactive
same,Potency,ICS,inactive
same,Potency,JCK,inactive
same,Potency,N140,inactive
same,Potency,P93_24,inactive
same,Potency,P94_40,inactive
same,Potency,PAD,inactive
same,Potency,PC15,inactive
same,Potency,PC26,inactive
same,Potency,PC49,inactive
same,Potency,SC27B,inactive
same,Potency,TAB109,inactive
same,Potency,TAB113,inactive
same,Potency,TAB165,inactive
same,Potency,W2,inactive
same,max response,CRL-7250,-4.44%
same,outcome,HEK293,inactive
same,outcome,HaCat,inactive
Oc1cn2c(n1)Nc1ccc(Cl)c(Cl)c1C2,Potency,FAB9,inactive
same,Potency,GB4,inactive
same,Potency,HB3,inactive
same,Potency,JCK,inactive
same,Potency,N140,inactive
same,Potency,P93_24,inactive
same,Potency,P94_40,inactive
same,Potency,PAD,inactive
same,Potency,PC15,inactive
same,Potency,PC26,inactive
same,Potency,PC49,inactive
same,Potency,SC27B,inactive
same,Potency,TAB109,inactive
same,Potency,TAB113,inactive
same,Potency,TAB165,inactive
same,Potency,W2,inactive
same,outcome,CRL-7250,inactive
same,outcome,HEK293,inactive
same,outcome,HaCat,inactive
O=c1cc[nH]c(=O)[nH]1,Potency,FAB9,inactive
same,Potency,GB4,inactive
same,Potency,HB3,inactive
same,Potency,ICS,inactive
same,Potency,JCK,inactive
same,Potency,N140,inactive
same,Potency,P93_24,inactive
same,Potency,P94_40,inactive
same,Potency,PAD,inactive
same,Potency,PC15,inactive
same,Potency,PC26,inactive
same,Potency,PC49,inactive
same,Potency,SC27B,inactive
same,Potency,TAB109,inactive
same,Potency,TAB113,inactive
same,Potency,TAB165,inactive
same,Potency,W2,inactive
same,outcome,CRL-7250,inactive
same,outcome,HEK293,inactive
same,max response,HaCat,-1.66%
O=c1[nH]c(=O)c2[nH]c(=O)[nH]c2[nH]1,Potency,FAB9,inactive
same,Potency,GB4,inactive
same,Potency,HB3,inactive
same,Potency,ICS,inactive
same,Potency,JCK,inactive
same,Potency,N140,inactive
same,Potency,P93_24,inactive
same,Potency,P94_40,inactive
same,Potency,PAD,inactive
same,Potency,PC15,inactive
same,Potency,PC26,inactive
same,Potency,PC49,inactive
same,Potency,SC27B,inactive
same,Potency,TAB109,inactive
same,Potency,TAB165,inactive
same,Potency,W2,inactive
same,max response,CRL-7250,-3.74%
same,max response,HEK293,-1.57%
same,max response,HaCat,1.96%
CC(C)(C)C(=O)NCCCC(=O)O,Potency,FAB9,inactive
same,Potency,GB4,inactive
same,Potency,HB3,inactive
same,Potency,ICS,inactive
same,Potency,JCK,inactive
same,Potency,N140,inactive
same,Potency,P93_24,inactive
same,Potency,P94_40,inactive
same,Potency,PAD,inactive
same,Potency,PC15,inactive
same,Potency,PC26,inactive
same,Potency,PC49,inactive
same,Potency,SC27B,inactive
same,Potency,TAB109,inactive
same,Potency,TAB113,inactive
same,Potency,TAB165,inactive
same,Potency,W2,inactive
same,max response,CRL-7250,-4.98%
same,outcome,HEK293,inactive
same,max response,HaCat,4.53%
Nc1ccc(S(=O)(=O)Nc2ccccc2)cc1,Potency,FAB9,inactive
same,Potency,GB4,inactive
same,Potency,HB3,inactive
same,Potency,ICS,inactive
same,Potency,JCK,inactive
same,Potency,N140,inactive
same,Potency,P93_24,inactive
same,Potency,P94_40,inactive
same,Potency,PAD,inactive
same,Potency,PC15,inactive
same,Potency,PC26,inactive
same,Potency,PC49,inactive
same,Potency,SC27B,inactive
same,Potency,TAB109,inactive
same,Potency,TAB113,inactive
same,Potency,TAB165,inactive
same,Potency,W2,inactive
same,outcome,CRL-7250,inactive
same,outcome,HEK293,inactive
same,outcome,HaCat,inactive
CCN(CC)CCNC(C(=O)OCCC(C)C)c1ccccc1 (centres undefined),Potency,FAB9,inactive
same,Potency,GB4,7.57 µM (active)
same,Potency,HB3,inactive
same,Potency,ICS,5.62 µM (active)
same,Potency,JCK,inactive
same,Potency,P93_24,8.91 µM (active)
same,Potency,PAD,inactive
same,Potency,SC27B,inactive
same,Potency,TAB165,10 µM (active)
same,Potency,W2,4.78 µM (active)
same,max response,CRL-7250,1.18%
same,outcome,HEK293,inactive
same,outcome,HaCat,inactive
O=C1O[C@H]([C@@H](O)CO)C(O)=C1O,Potency,FAB9,inactive
same,Potency,GB4,inactive
same,Potency,HB3,inactive
same,Potency,ICS,inactive
same,Potency,JCK,inactive
same,Potency,N140,inactive
same,Potency,P93_24,inactive
same,Potency,P94_40,inactive
same,Potency,PAD,inactive
same,Potency,PC15,inactive
same,Potency,PC26,inactive
same,Potency,PC49,inactive
same,Potency,SC27B,inactive
same,Potency,TAB109,inactive
same,Potency,TAB113,inactive
same,Potency,TAB165,inactive
same,Potency,W2,inactive
same,max response,CRL-7250,0.399%
same,outcome,HEK293,inactive
same,outcome,HaCat,inactive
